Growth data for nine molecules are collected here from PubChem BioAssay (NCI).

This is part of a sample that, as a whole, favours compounds with a hit. Of some 83,000 tested, about 20% had one in any assay.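 48-hour exposure, single concentration, 96-well plates; percent growth endpoint where 0 means no net growth. Active: below 10.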 A number with no mark means an inactive call. Activity calls are given as the source filed them.

Test systems include SK-MEL-2 melanoma; EKVX NSCLC; TK-10 renal; ACHN renal; CAKI-1 renal; A498 renal; CCRF-CEM leukemia; RPMI-8226 leukemia; OVCAR-8 ovarian; OVCAR-5 ovarian; OVCAR-4 ovarian; SK-OV-3 ovarian; IGROV1 ovarian; OVCAR-3 ovarian; HS 578T breast; NCI/ADR-RES ovarian; SN12C renal; UO-31 renal; MOLT-4 leukemia; SR leukemia.
Holding throughout (test): NCI-60 one-dose screen, 48 h (100 = growth as untreated, 0 = no growth, -100 = all killed)
Common to all, as to settings: 10 µM unless noted

On to `Clc1ccc2c(NCCCN3CCN(c4nc(-n5ccnc5)nc5ccccc45)CC3)ccnc2c1`, for which the growth in the assay on SK-MEL-2 melanoma was 97.7%; in the assay with EKVX NSCLC it was 86%; with TK-10 renal, 122%; in the assay on ACHN renal, 110%; in the assay on CAKI-1 renal, 86.3%; with A498 renal it was 85.1%. Moreover, the growth in the assay with CCRF-CEM leukemia is 6.59% (active); with RPMI-8226 leukemia, -48.6% (active); in the assay with OVCAR-8 ovarian, 84.2%; with OVCAR-5 ovarian, 120%; in the assay with OVCAR-4 ovarian, 64.9%; with SK-OV-3 ovarian, 109%. The growth in the assay with IGROV1 ovarian was 86.5%; in the assay with OVCAR-3 ovarian, 90.5%; in the assay on HS 578T breast, 85.5%; with NCI/ADR-RES ovarian, 90.7%.
As for `COc1ccc(-c2nc3sc4c(c3c(=O)[nH]2)CCCC4)c2ccccc12`, the growth in the assay on SK-MEL-2 melanoma is 29.4%; in the assay on SN12C renal, 36.2%; with UO-31 renal, 24.8%; with TK-10 renal it was 38.3%; in the assay with ACHN renal, -32.5% (active); with CAKI-1 renal it was 9.7% (active). For the same molecule, the growth in the assay on A498 renal is -24.4% (active); in the assay on CCRF-CEM leukemia it was 12.5%; in the assay on MOLT-4 leukemia it was 14.2%; in the assay on SR leukemia, 7.04% (active); in the assay on RPMI-8226 leukemia, 11.5%; in the assay on OVCAR-8 ovarian, 12.8%. The growth with OVCAR-5 ovarian was -17.7% (active); with OVCAR-4 ovarian it was -7.19% (active); in the assay on SK-OV-3 ovarian it was 33.7%; with IGROV1 ovarian, 37.5%; in the assay on OVCAR-3 ovarian, -64.5% (active); in the assay with HS 578T breast it was -0.402% (active). In addition, in the assay on NCI/ADR-RES ovarian, the growth is 5.34% (active).
As to `CN(C)c1ccc(/C=N/NC(=O)COc2cc(=O)n(C)c3ccccc23)cc1`, the growth with SK-MEL-2 melanoma is 111%; with EKVX NSCLC it was 103%; in the assay on UO-31 renal, 71.7%; in the assay on TK-10 renal, 119%; with ACHN renal, 90.6%; with CAKI-1 renal it was 83.7%. The growth in the assay on A498 renal is 104%; with CCRF-CEM leukemia, 106%; in the assay with MOLT-4 leukemia, 104%; with RPMI-8226 leukemia, 107%; in the assay on OVCAR-8 ovarian it was 103%; with OVCAR-5 ovarian, 94.2%. The growth in the assay on OVCAR-4 ovarian was 113%; with SK-OV-3 ovarian it was 112%; in the assay with IGROV1 ovarian, 87%; in the assay on OVCAR-3 ovarian it was 112%; in the assay on NCI/ADR-RES ovarian, 108%.
In the case of `CN(C)CCCCNc1ccc(NCCCCN(C)C)c2c1C(=O)c1c(O)ccc(O)c1C2=O`, the growth in the assay with SK-MEL-2 melanoma was 98.2%; in the assay on EKVX NSCLC, -76.2% (active); in the assay with TK-10 renal, -93.6% (active); in the assay on ACHN renal, -89.2% (active); in the assay with CAKI-1 renal, -91.7% (active); in the assay on A498 renal, 92.4%. For the same molecule, the growth in the assay on CCRF-CEM leukemia is -28.5% (active); with MOLT-4 leukemia, -34.6% (active); with RPMI-8226 leukemia, 53.6%; with OVCAR-8 ovarian it was -73.1% (active); with OVCAR-5 ovarian it was -86% (active); with OVCAR-4 ovarian, 64%. The growth with SK-OV-3 ovarian is 85.6%; with IGROV1 ovarian, -84.5% (active); with OVCAR-3 ovarian, 100%; in the assay with HS 578T breast it was 92%; with NCI/ADR-RES ovarian, -68.8% (active).
As for `C=C1C(=O)O[C@H]2[C@H]1CC/C(Cn1cc(CNCCc3c[nH]c4ccccc34)nn1)=C\CC[C@@]1(C)O[C@@H]21`, the growth in the assay with SK-MEL-2 melanoma is 61.4%; with EKVX NSCLC it was 97.2%; with UO-31 renal, 80.7%; in the assay with TK-10 renal, 94.9%; in the assay with ACHN renal it was 87.4%; in the assay with CAKI-1 renal it was 91.3%. Besides, the growth is 103% in the assay on A498 renal; 16.4% with CCRF-CEM leukemia; 77.6% with MOLT-4 leukemia; 76.5% in the assay on RPMI-8226 leukemia; 92.5% in the assay with OVCAR-8 ovarian; 88.8% with OVCAR-5 ovarian. In addition, the growth with SK-OV-3 ovarian was 80.9%; in the assay on IGROV1 ovarian, 68.8%; with OVCAR-3 ovarian it was 69.4%; in the assay on HS 578T breast, 92.4%; with NCI/ADR-RES ovarian, 99.9%.
With `Cc1ccc(/C=C(\C#N)n2nnc3cc(Cl)c(Cl)cc32)cc1`, the growth in the assay with SK-MEL-2 melanoma is 26%; in the assay on EKVX NSCLC it was 36.5%; with UO-31 renal, 0.755% (active); in the assay with TK-10 renal, 44.6%; with ACHN renal, 25.7%; with CAKI-1 renal, 22.2%. Besides, the growth in the assay with CCRF-CEM leukemia was 9.85% (active); with MOLT-4 leukemia, 9.51% (active); in the assay with OVCAR-8 ovarian, 14.8%; with OVCAR-5 ovarian, 13.3%; in the assay with OVCAR-4 ovarian, 29.3%; in the assay on IGROV1 ovarian, 12.2%. In addition, the results for the growth with OVCAR-3 ovarian, with HS 578T breast and in the assay on NCI/ADR-RES ovarian were -35.2% (active), 11.7% and -25.5% (active), respectively.
As to `C[C@@H]1CC[C@@H]2[C@@H]1[C@H](OC(=O)c1ccc3ccccc3c1)[C@]1(C3CCCCC3)C[C@@H](OC(=O)CO)[C@@]2(C)O1`, the growth in the assay on SK-MEL-2 melanoma is 69.5%; in the assay with EKVX NSCLC, 62%; in the assay on UO-31 renal, -43.6% (active); with TK-10 renal it was 79.2%; with ACHN renal, 7.83% (active); with CAKI-1 renal it was -31% (active). Also, the growth in the assay with A498 renal was -85% (active); in the assay with CCRF-CEM leukemia, 48.3%; with RPMI-8226 leukemia, 31.4%; in the assay with OVCAR-5 ovarian, 89.4%; in the assay with OVCAR-4 ovarian, 55.5%; with SK-OV-3 ovarian, 75.4%. The growth in the assay on IGROV1 ovarian was 71.1%; in the assay with OVCAR-3 ovarian, 73.6%; with HS 578T breast, -32.1% (active); with NCI/ADR-RES ovarian, 14.6%.
For the molecule `Nc1ccc(CCCCc2ccccc2)c(Cl)c1`, the growth is 91.2% with SK-MEL-2 melanoma; 87.4% in the assay with SN12C renal; 63.9% in the assay with UO-31 renal; 88.7% with TK-10 renal; 94.2% in the assay on ACHN renal; 83.8% in the assay on CAKI-1 renal. Besides, the growth in the assay on A498 renal is 73.2%; in the assay on CCRF-CEM leukemia, 60.1%; in the assay on MOLT-4 leukemia it was 69.2%; in the assay on SR leukemia, 92.7%; with RPMI-8226 leukemia, 85.4%; in the assay on OVCAR-8 ovarian, 94%. The growth in the assay with OVCAR-5 ovarian was 96.7%; in the assay on OVCAR-4 ovarian, 84.4%; with SK-OV-3 ovarian, 98.7%; with IGROV1 ovarian, 87.2%; in the assay on OVCAR-3 ovarian, 94.3%; in the assay on HS 578T breast, 93.7%. Further, the growth with NCI/ADR-RES ovarian is 104%.
Consider `O=C(Nc1cccc2[nH]c(C(F)(F)F)nc12)c1cc(Cl)ccc1Cl`, for which the growth in the assay on SK-MEL-2 melanoma was -4.53% (active); with SN12C renal it was 28.7%; with UO-31 renal, -3.23% (active); with TK-10 renal, 4.93% (active); in the assay on ACHN renal it was 48.1%; in the assay with CAKI-1 renal it was 31.3%. Further, the growth in the assay on A498 renal was -7.02% (active); in the assay on CCRF-CEM leukemia, 22.7%; in the assay on MOLT-4 leukemia, 17.9%; in the assay on SR leukemia, 25.3%; in the assay with RPMI-8226 leukemia it was 14.5%; in the assay with OVCAR-8 ovarian, 26.5%. The growth in the assay with OVCAR-5 ovarian was 78.1%; in the assay on OVCAR-4 ovarian, 23.2%; in the assay on SK-OV-3 ovarian, 47.9%; in the assay with IGROV1 ovarian it was 35.8%; in the assay with OVCAR-3 ovarian, 21.4%; in the assay with HS 578T breast it was 53.9%. In addition, the growth in the assay with NCI/ADR-RES ovarian is 9.82% (active).
